Our source for the residual activity values is ChEMBL document CHEMBL2218924, “A broad activity screen in support of a chemogenomic map for kinase signalling research and drug discovery” (Biochem J, 2013).

Experiment [1] has as its target Rho-associated protein kinase 2 (Homo sapiens) (UniProt O75116). The note with it: at 1 µM.
Experiment [2] has the same target. The note with it: at 10 µM.
Experiment [3] addresses Proto-oncogene tyrosine-protein kinase receptor Ret (Homo sapiens) (UniProt P07949). The note with it: at 1 µM.
Experiment [4] shares this target. The note with it: at 10 µM.
Experiment [5] concerns the target Macrophage-stimulating protein receptor (Homo sapiens) (UniProt Q04912). The note with it: at 1 µM.
Experiment [6] has the same target. The note with it: at 10 µM.
For experiment [7], the target named is Proto-oncogene tyrosine-protein kinase ROS (Homo sapiens) (UniProt P08922). The note with it: at 1 µM.
Experiment [8] has the same target. The note with it: at 10 µM.
For experiment [9], the target named is T1, Tyrosine-protein kinase receptor TYRO3 (Homo sapiens) (UniProt Q06418).
T1 sequence (whole entry): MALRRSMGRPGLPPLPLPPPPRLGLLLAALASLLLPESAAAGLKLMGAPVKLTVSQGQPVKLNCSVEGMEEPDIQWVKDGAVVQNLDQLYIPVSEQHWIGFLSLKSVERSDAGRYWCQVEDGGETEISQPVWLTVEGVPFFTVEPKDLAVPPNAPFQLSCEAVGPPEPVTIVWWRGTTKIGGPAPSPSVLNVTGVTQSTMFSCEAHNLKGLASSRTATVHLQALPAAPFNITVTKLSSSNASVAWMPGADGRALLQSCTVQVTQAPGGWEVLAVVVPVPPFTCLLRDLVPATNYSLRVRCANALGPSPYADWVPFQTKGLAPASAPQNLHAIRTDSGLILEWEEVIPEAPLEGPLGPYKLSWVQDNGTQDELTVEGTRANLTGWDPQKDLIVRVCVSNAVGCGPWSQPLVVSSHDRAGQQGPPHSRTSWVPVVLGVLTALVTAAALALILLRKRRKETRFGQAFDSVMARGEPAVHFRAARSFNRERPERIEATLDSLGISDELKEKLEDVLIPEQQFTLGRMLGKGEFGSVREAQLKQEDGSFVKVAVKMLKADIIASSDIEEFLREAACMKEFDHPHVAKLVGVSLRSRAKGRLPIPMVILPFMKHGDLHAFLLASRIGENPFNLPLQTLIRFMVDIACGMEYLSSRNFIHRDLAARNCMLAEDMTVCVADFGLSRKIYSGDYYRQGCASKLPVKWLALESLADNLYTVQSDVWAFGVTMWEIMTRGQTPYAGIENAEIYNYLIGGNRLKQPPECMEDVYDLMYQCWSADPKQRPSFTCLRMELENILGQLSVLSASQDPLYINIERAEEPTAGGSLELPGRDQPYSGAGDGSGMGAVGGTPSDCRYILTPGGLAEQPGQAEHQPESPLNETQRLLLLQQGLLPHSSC
The note with it: at 1 µM.

The target in experiment [10] is T1, Tyrosine-protein kinase receptor TYRO3 (Homo sapiens). The note with it: at 10 µM.

Chain of Rho-associated protein kinase 2 (Homo sapiens) (O75116 whole entry, looked up): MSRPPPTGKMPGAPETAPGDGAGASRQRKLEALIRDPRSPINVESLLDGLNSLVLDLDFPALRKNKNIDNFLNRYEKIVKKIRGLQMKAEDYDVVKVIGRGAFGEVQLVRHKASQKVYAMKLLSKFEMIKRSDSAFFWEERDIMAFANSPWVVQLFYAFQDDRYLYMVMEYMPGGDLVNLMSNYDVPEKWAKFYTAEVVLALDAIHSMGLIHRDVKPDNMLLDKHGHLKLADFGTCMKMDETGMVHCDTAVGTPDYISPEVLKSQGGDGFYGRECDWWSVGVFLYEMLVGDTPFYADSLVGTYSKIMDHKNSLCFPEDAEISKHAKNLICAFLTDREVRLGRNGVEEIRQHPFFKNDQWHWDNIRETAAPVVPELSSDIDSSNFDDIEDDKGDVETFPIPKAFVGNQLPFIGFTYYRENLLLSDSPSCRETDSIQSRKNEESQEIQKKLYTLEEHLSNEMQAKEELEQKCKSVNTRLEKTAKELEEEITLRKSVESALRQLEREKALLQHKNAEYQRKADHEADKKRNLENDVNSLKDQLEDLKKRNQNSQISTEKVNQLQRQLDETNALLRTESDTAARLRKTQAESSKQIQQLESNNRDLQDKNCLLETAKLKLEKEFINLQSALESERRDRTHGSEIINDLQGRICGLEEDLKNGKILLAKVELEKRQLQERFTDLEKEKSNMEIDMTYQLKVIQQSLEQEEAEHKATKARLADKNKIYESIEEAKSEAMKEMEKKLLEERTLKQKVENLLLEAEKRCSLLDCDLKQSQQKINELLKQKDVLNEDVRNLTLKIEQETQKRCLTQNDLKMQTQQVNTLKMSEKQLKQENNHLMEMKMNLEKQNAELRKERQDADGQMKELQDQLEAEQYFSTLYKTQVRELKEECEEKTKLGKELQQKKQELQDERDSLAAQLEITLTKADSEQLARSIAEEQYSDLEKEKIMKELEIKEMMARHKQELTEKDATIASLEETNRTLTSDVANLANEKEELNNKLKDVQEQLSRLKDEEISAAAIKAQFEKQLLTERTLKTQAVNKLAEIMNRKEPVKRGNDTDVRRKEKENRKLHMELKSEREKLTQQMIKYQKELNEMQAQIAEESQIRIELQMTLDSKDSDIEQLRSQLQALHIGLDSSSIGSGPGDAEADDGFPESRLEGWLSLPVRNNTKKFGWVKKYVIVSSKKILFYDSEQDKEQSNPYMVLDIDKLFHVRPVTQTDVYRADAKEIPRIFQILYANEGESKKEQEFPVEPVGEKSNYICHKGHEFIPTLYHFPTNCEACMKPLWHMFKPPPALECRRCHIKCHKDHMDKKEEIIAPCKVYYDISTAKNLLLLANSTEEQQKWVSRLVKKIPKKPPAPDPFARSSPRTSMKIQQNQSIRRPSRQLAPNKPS
Chain of Proto-oncogene tyrosine-protein kinase receptor Ret (Homo sapiens) (P07949 whole entry): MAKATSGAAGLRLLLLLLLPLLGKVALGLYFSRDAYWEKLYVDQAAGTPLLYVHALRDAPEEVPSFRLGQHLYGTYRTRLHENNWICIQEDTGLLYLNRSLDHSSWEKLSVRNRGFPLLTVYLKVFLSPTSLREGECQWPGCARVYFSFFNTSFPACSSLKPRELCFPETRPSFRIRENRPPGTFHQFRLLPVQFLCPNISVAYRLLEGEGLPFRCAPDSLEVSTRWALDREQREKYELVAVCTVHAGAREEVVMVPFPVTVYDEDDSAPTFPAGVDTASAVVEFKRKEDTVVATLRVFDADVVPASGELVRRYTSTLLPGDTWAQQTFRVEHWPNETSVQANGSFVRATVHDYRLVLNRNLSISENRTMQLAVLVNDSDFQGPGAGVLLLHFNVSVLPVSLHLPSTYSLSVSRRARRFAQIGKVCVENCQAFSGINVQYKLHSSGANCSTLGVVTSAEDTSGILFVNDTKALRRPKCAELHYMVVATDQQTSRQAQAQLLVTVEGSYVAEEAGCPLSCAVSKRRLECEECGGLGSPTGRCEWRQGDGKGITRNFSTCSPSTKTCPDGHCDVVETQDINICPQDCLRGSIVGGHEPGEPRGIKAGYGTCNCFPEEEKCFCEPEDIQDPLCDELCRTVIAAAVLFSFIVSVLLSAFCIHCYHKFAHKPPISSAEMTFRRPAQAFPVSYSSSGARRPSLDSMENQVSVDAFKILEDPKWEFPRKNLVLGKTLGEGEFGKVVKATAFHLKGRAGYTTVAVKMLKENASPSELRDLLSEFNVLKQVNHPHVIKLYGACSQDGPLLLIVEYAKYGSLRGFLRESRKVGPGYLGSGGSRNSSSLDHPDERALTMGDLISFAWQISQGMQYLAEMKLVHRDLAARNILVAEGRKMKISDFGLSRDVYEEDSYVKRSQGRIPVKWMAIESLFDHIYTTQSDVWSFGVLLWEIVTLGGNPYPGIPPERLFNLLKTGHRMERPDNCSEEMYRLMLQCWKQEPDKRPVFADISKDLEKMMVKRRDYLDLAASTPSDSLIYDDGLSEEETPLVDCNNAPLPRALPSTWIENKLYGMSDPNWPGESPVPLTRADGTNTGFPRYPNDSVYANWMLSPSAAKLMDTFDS
Chain of Macrophage-stimulating protein receptor (Homo sapiens) (Q04912 25-304 limits assumed): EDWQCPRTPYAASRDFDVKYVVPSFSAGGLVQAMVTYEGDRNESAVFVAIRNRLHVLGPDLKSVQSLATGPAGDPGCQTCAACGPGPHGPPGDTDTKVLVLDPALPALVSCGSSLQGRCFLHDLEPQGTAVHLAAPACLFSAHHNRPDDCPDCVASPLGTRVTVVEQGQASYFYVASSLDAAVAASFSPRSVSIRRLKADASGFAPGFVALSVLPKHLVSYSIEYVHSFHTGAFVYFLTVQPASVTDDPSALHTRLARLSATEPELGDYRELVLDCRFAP
Chain of Macrophage-stimulating protein receptor (Homo sapiens) (Q04912 310-1400 limits assumed): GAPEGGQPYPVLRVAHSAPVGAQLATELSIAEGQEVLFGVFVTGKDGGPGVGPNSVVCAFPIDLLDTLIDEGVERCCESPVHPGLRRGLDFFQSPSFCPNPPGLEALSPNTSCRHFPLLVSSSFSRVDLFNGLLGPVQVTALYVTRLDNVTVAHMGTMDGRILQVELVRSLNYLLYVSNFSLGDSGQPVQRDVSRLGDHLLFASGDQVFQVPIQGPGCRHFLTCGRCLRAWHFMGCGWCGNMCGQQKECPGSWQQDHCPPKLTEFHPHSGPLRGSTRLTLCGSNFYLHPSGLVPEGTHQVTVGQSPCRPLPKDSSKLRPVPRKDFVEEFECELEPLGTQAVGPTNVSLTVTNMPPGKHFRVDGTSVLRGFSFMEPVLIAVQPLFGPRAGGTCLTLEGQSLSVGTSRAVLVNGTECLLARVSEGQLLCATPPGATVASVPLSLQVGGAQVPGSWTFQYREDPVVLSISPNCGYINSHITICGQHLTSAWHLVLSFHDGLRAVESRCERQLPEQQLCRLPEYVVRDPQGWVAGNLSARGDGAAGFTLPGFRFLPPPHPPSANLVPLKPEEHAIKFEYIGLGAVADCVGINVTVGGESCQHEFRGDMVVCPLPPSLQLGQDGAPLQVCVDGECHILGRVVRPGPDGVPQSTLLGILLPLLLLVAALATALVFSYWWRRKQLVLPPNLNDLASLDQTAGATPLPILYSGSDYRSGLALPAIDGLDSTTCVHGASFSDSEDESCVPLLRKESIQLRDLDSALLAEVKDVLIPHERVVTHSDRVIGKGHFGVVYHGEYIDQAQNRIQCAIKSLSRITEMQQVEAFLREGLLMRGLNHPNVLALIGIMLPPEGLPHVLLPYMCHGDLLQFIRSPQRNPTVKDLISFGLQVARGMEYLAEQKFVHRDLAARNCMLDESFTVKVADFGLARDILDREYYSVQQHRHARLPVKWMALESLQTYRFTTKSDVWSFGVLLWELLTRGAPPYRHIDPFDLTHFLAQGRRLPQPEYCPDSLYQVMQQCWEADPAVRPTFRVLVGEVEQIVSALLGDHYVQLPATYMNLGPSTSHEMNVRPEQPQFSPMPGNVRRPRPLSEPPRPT

On to `NC(=O)Nc1sc(-c2ccc(F)cc2)cc1C(N)=O`, for which the residual activity in experiment [1] amounted to 89%; in experiment [2] it was 53%; in experiment [3], 30%; in experiment [4] it was 1%; in [5], 73%; in experiment [6], 56%. The residual activity worked out at 91% in [7], 94% in experiment [8], 91% in [9] and 41% in [10].
Consider `CC(C)[C@H](CO)Nc1nc(Nc2cc(N)cc(Cl)c2)c2ncn(C(C)C)c2n1`, for which the residual activity in experiment [1] worked out at 91%; in experiment [2], 52%; in experiment [3], 83%; in experiment [4], 21%; in [5] it was 96%; in experiment [6] it was 62%. Further, the values for the residual activity in experiment [9] and in [10] were 84% and 53%, respectively.
Take `CCCC(=O)Oc1ccc2[nH]c(C(=O)c3cc4ccccc4[nH]3)cc2c1`: the residual activity in experiment [1] stood at 93%; in experiment [2], 83%; in experiment [3], 94%; in [5] it was 102%; in [6] it was 74%; in experiment [7], 86%. Moreover, the residual activity in [8] was determined as 90%; in experiment [9] it was 92%; in [10] it was 98%.
In the case of `O=C(c1cc2cc(O)ccc2[nH]1)c1cc2cc(O)ccc2[nH]1`, the residual activity in experiment [1] was 67%; in [2], 24%; in [3], 8%; in [4], 0%; in experiment [5] it was 80%; in [6], 33%. The residual activity in [9] was determined as 39%; in experiment [10], 2%.
On to `CSc1nc(-c2ccc(F)cc2)c(-c2ccnc(NC(C)c3ccccc3)c2)[nH]1` (configuration not stated), for which the residual activity in [1] came to 101%; in [2] it was 96%; in experiment [3] it was 66%; in [4], 28%; in experiment [5] it was 98%; in experiment [6], 83%. Further, the residual activity in [9] is 100%; in experiment [10] it was 99%.
`CC(C)(C)n1nc(Cc2cccc3ccccc23)c2c(N)ncnc21`: the residual activity in experiment [1] is 104%; in experiment [2] it was 77%; in experiment [3] it was 11%; in experiment [4] it was 1%; in experiment [5], 110%; in [6], 77%. Further, the residual activity in experiment [7] turned out to be 96%; in [8], 94%; in [9], 87%; in [10] it was 73%.
As for `Nc1n[nH]c2nc3ccccc3nc12`, the residual activity in [1] turned out to be 94%; in experiment [2], 84%; in experiment [3] it was 100%; in experiment [4], 82%; in [9], 99%; in [10] it was 100%.
Regarding `O=C(CCCc1ccc(-c2ccccc2F)cc1)Nc1ccc(O)cc1`, the residual activity came out at 106% in experiment [1]; 96% in [2]; 91% in experiment [3]; 86% in experiment [4]; 85% in experiment [5]; 92% in [6]. The residual activity in [7] came to 103%; in [8], 100%; in [9], 102%; in experiment [10] it was 102%.
Turning to `O=S(=O)(c1cccc2cnccc12)N1CCCNCC1`, the residual activity in experiment [1] is 25%; in experiment [2], 4%; in [3], 53%; in experiment [4], 39%; in experiment [10], 123%.
Regarding `CC(C)c1nn(-c2c(Cl)cccc2Cl)c2nc(Cc3ccc(OCCO)cc3)[nH]c(=O)c12`, the residual activity came to 98% in [1]; 96% in experiment [2]; 103% in experiment [3]; 92% in [4]; 88% in experiment [5]; 92% in [6]. Moreover, the residual activity in [7] worked out at 106%; in experiment [8] it was 88%; in experiment [9] it was 103%; in experiment [10], 104%.
Consider `O=c1cc(N2CCOCC2)oc2c1ccc1ccccc12`, for which the residual activity was 99% in [1]; 67% in experiment [2]; 99% in experiment [3]; 107% in experiment [4]; 98% in experiment [5]; 75% in experiment [6]. In addition, the residual activity in [7] was found to be 100%; in experiment [8], 99%; in experiment [9] it was 87%; in experiment [10], 93%.
As to `Nc1ncnc2[nH]nc(Nc3ccc(F)cc3)c12`, the residual activity in experiment [1] amounted to 104%; in experiment [2], 91%; in experiment [3], 72%; in experiment [4], 18%; in experiment [6] it was 67%; in experiment [7], 104%. In addition, the residual activity in experiment [8] was found to be 95%; in experiment [9], 104%; in experiment [10], 50%.
Regarding `O=c1cc(N2CCOCC2)oc2c(-c3ccccc3)cccc12`, the residual activity in [1] is 100%; in experiment [2], 73%; in [5] it was 64%; in experiment [6] it was 65%.
With `Nc1ncnc2c1c(-c1ccc(Oc3ccccc3)cc1)cn2C1CCCC1`, the residual activity was 90% in experiment [1]; 70% in experiment [2]; 0% in [3]; -1% in experiment [4]; 92% in experiment [5]; 55% in experiment [6]. The residual activity in [7] is 88%; in experiment [8] it was 82%; in [9] it was 59%; in experiment [10], 14%.
On to `c1ccc(-c2cnc(Nc3ccc(OCCN4CCCC4)cc3)s2)cc1`, for which the residual activity stood at 110% in experiment [1], 81% in experiment [2], 37% in experiment [4] and 80% in experiment [8].
`NC(=O)c1cccc(-c2cc(Nc3ccc(OC(F)(F)F)cc3)ncn2)c1`: the residual activity came to 125% in experiment [1], 94% in experiment [2] and 87% in experiment [4].
For the molecule `O=C1NC(=O)c2c1c1c3ccccc3[nH]c1n1cncc21`, the residual activity in experiment [1] amounted to 88%; in [2] it was 85%; in experiment [3], 59%; in experiment [4], 33%; in experiment [5] it was 73%; in experiment [6] it was 71%. Also, the residual activity came to 97% in experiment [7], 88% in experiment [8], 95% in experiment [9] and 69% in experiment [10].
On to `CCN1/C(=C/C(C)=O)Sc2ccc(OC)cc21`, for which the residual activity in experiment [1] is 78%; in [2], 73%.
Turning to `O=C(NC(NC(=S)Nc1ccc(F)c([N+](=O)[O-])c1)C(Cl)(Cl)Cl)C(c1ccccc1)c1ccccc1` (configuration not stated), the residual activity in experiment [1] was found to be 99%; in experiment [2] it was 102%; in experiment [5], 88%; in experiment [6], 93%; in experiment [7], 103%; in [8], 94%.
Regarding `COc1cc2ncnc(Nc3cccc(Cl)c3)c2cc1OC`, the residual activity in experiment [1] is 103%; in experiment [2], 87%; in experiment [3], 39%; in [4], 6%; in [5] it was 116%; in experiment [6], 83%. The residual activity in experiment [7] is 100%; in experiment [8], 105%; in experiment [9], 62%; in experiment [10], 15%.
For the molecule `Nc1nc(Nc2ccc(S(N)(=O)=O)cc2)nn1C(=O)c1c(F)cccc1F`, the residual activity is 16% in experiment [1]; 3% in [2]; 81% in [5]; 33% in experiment [6]; 101% in experiment [7]; 82% in [8]. In addition, the residual activity in [9] was determined as 81%; in [10], 28%.
Take `N#C/C(=C\c1ccc(O)c(O)c1)C(=O)NCc1ccccc1`: the results for the residual activity in experiment [1] and in experiment [2] were 103% and 78%, respectively.
For the molecule `Nc1ncnc2c1cnn2-c1ccccc1`, the residual activity stood at 92% in [1]; 66% in [2]; 101% in experiment [3]; 91% in experiment [4]; 80% in experiment [6]; 90% in experiment [9]. In addition, in [10], the residual activity stood at 93%.
On to `COc1ccc(Cl)cc1NC(=O)Nc1cc(C)nc2ccccc12`, for which the residual activity in experiment [1] was 96%; in [2], 79%; in experiment [3], 93%; in experiment [4] it was 87%; in experiment [7] it was 96%; in experiment [8], 92%.
Take `Cn1sc(=O)n(Cc2ccccc2)c1=O`: the residual activity in experiment [1] stood at 91%; in [2], 83%; in [3], 94%; in [4], 94%; in experiment [5], 81%; in experiment [6], 75%. Besides, the residual activity in [7] is 79%; in experiment [8], 80%.
For the molecule `O=C1Nc2ccc(Cl)cc2/C1=C/c1cc(Cl)c(O)c(Cl)c1`, the residual activity came to 96% in experiment [1]; 65% in [2]; 91% in experiment [3]; 77% in experiment [4]; 61% in experiment [5]; 57% in experiment [6]. For the same molecule, the residual activity in experiment [7] came to 92%; in experiment [8] it was 90%; in [9], 71%; in [10], 57%.
In the case of `Cn1c2ccccc2c2c3c(c4c5ccccc5n(CCC#N)c4c21)CNC3=O`, the residual activity in experiment [1] is 43%; in experiment [2], 31%; in experiment [3], -1%; in [4], 1%; in [7], 1%; in [8] it was 3%.
Regarding `CC(C)(C)c1nc2c3ccc(F)cc3c3c(=O)[nH]ccc3c2[nH]1`, the residual activity was 57% in experiment [1]; 58% in experiment [2]; 18% in [3]; 36% in experiment [4]; 75% in [9].
Consider `CCCCc1c(-c2ccc(O)cc2)[nH]c2nccnc12`, for which the residual activity in [1] was 96%; in [2], 94%; in [3] it was 45%; in experiment [4] it was 48%; in [7] it was 93%; in experiment [8], 82%. Moreover, the residual activity in experiment [9] was determined as 100%; in experiment [10], 99%.
Turning to `O=C1C(Cl)=C(N2C(=O)CCC2=O)C(=O)c2ccccc21`, the residual activity turned out to be 45% in experiment [1]; 16% in experiment [2]; 102% in experiment [3]; 86% in [4]; 92% in experiment [5]; 81% in experiment [6]. The results for the residual activity in experiment [7] and in [8] were 101% and 97%, respectively.
`COc1cc2nccc(Oc3ccc(NC(=S)NC(=O)c4ccccc4C)cc3)c2cc1OC`: the residual activity in [1] came to 87%; in experiment [2], 70%; in [3], 75%; in experiment [4] it was 78%; in experiment [5] it was 30%; in experiment [6], 0%. In addition, the residual activity in [7] was 79%; in experiment [8] it was 52%; in experiment [9], 45%; in experiment [10], 18%.
For `CN(C)S(=O)(=O)c1ccc2c(c1)/C(=C/c1cc3c([nH]1)CCCC3)C(=O)N2`, the residual activity in [1] worked out at 99%.
The same measure, in the same setting: the figure for `CCCCc1c(-c2ccc(OC)cc2)[nH]c2nccnc12` is 79%.
